Bioassay records (PubChem)
Pf growth 48h: P. falciparum growth inhibition at 48 hours (one generation) | P. falciparum luciferase growth in erythrocytes, 48 h | 310,000 tested, 5.9% active | AID 504832 | Potency, µM (top dose mostly 28.7 µM), hits mostly inhibitors
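Parasite viability was followed by luminescence of a genomically integrated firefly luciferase. Cultures held 0.1% parasitemia at 2% hematocrit (final), incubated under 5% CO2 at 37 C.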
Shiga toxin inh: blocks Shiga toxin action in Vero cells. 290,000 tested, 9.2% active. Vero cells, Shiga toxin protein synthesis inhibition reporter. inhibition, % at 38.7 µM; in the data active = inhibition mostly above about 28%, no sharp cut-off; inactive = mostly below about 43%
Sm TGR inh: blocks Schistosoma mansoni thioredoxin glutathione reductase; 360,000 tested, 3% active; AID 485364; Q962Y6; Potency, µM (top dose mostly 114 µM), usual class: inhibitors; purified TGR, DTNB reduction, TNB absorbance 405 nm; also: nearly all actives have a fitted effect of over 60% in size
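TGR 20 nM + NADPH 100 uM (dispensed conc.), cpd preinc 15 min RT; start with NADPH (500 uM addition) then DTNB (15 mM addition). Kinetic TNB absorbance, 405 nm filter. Four-parameter Hill fit across titration.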
NS1 inh: influenza NS1 inhibition; Potency, µM (highest dose often 46.1 µM); 270,000 tested, 0.4% active; AID 2326; calls by dose curve; also: actives are rising curves; nearly all actives have a fitted effect of over 50% in size
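Recovery from NS1-induced slow growth read by OD600 in budding yeast switched to galactose assay medium (pH 6.0, -URA) at 1:100 dilution. Compound 23 nl per well; the matching strain lacking NS1 serves as control.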
CHX counter: counter-screen hit for Shiga toxin inhibitors, cycloheximide. cell reporter, cycloheximide protein synthesis inhibition counterscreen. max response, %. 300,000 tested, 12% active. AID 2314; in the data active = max response mostly above about 13%, no sharp cut-off; inactive = mostly below about 14%; also: read at 38.3 µM for the half of the compounds with a filed dose
Pf growth 96h: P. falciparum growth inhibition at 96 hour, primary screen for plastid delayed-death inhibitors. 320,000 tested, 6.9% active. Potency, µM (highest dose often 28.7 µM), usual class: inhibitors. AID 504834. P. falciparum luciferase reporter growth, 96 h
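Readout is luminescence from an integrated firefly luciferase in P. falciparum. Red cells, 2% hematocrit and 0.05% parasitemia final, were cultured with compound through two parasite generations (96 hours) at 37 C, 5% CO2.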
Numbers stand for hits; - = inactive; ? = inconclusive; . = not tested or not shown; [ ] = dose if it differs, or a comment. This is a sample that favours compounds with a hit; in the whole collection about 21% have one here. Unless noted, calls follow the shape of the dose curve; as a rule, active = well fitted curve in the direction sought with a large enough effect; inconclusive = small, poorly fitted or top-dose-only effect, or another doubt; inactive = no such curve, though single readings can be large; an effect the other way counts as inactive or inconclusive.

SMILES	Pf growth 48h	Shiga toxin inh	Sm TGR inh	NS1 inh	CHX counter	Pf growth 96h
Cn1c(SCc2ccccc2Cl)nc2ccccc21	.	76	-	-	53	-
COc1ccc(OC)c(-c2cc(-c3cccnc3)nc(N)c2C#N)c1	?	-	-	-	-	9.3µM
Cc1ccc(S(=O)(=O)N(CC(=O)N2CCN(c3ccccc3F)CC2)C2CCCCC2)cc1	.	-	-	-	-	10.4µM
CC1=NN(C(=O)c2cc(C)nn2C)C(O)(C(F)(F)F)C1 (stereo unspecified)	-	-	-	-	-	-
CCOCCN1CCN(c2c(CC)c(C)nc3cc(-c4cc(OC)cc(OC)c4)nn23)CC1	1.5µM	-	-	-	-	-
CC1(C)CC(=O)C2=C(C1)N(CCN1CCOCC1)C1=C(C(=O)CC(C)(C)C1)C2c1cccc(F)c1	12µM	-	-	-	-	-
CC(=O)O/N=C1\C(=O)N(Cc2ccc(C)cc2)c2ccccc21	?	-	16µM	.	-	?
COc1ccc(CNCC(O)(c2ccc(F)cc2)c2ccc(F)cc2)cc1OC	4.1µM	-	-	-	-	2.9µM
CCOC(=O)CS(=O)(=O)c1nc(-c2ccc(F)cc2)cc(C(F)(F)F)n1	-	-	2.82µM	-	-	.
Cc1cc(C)nc(-n2nc(C)c3c2NC(=O)CC3c2cccc(O)c2)n1 (stereo unspecified)	.	.	-	.	.	.
CCCOC(=O)c1ccc(Nc2c(C(=O)OCC)cnc3c(C)cc(Cl)cc23)cc1	.	.	-	.	.	.
CCc1ccccc1NC(=O)C1CCN(S(=O)(=O)c2cn(C)cn2)CC1	.	.	-	.	.	.
Nc1c(Cl)ncnc1NCc1ccccc1	-	-	-	-	-	0.41µM
CCOC(=O)C1(CC2CCCCO2)CCN(Cc2ccc(OC)cc2F)CC1 (stereo unspecified)	-	-	-	-	-	-
Cc1ccc(CN(C(=O)c2csnn2)C(C(=O)NC2CCCC2)c2ccco2)cc1 (stereo unspecified)	-	-	-	-	-	-
Cc1ccc(C(c2nnnn2CS(=O)(=O)c2ccc(C)cc2)N2CCCC2)cc1 (stereo unspecified)	-	-	-	-	-	?
C(=C/c1ccccc1)/CN1CCN(C(c2ccccc2)c2ccccc2)CC1	?	.	.	.	.	7.2µM
Cn1nnnc1SCc1cccc2ccccc12	-	-	-	.	-	-
CN(c1ccccc1C(=O)N1CCN(c2ccccc2F)CC1)S(=O)(=O)c1ccccc1	-	-	-	-	-	10.4µM
Cc1cccc(NC2=C(NCCO)C(=O)c3ccccc3C2=O)c1	4.7µM	-	-	-	-	-
Cc1ccc(NS(=O)(=O)c2cccc(C(=O)N(C)Cc3cccs3)c2)cc1	-	.	-	.	.	-
COc1ccc(NC(=O)/C(C#N)=C/c2ccc3c(c2)n(C)c(=O)n3C)cc1	-	-	-	-	-	-
Cc1cc(Cl)ccc1OCC(=O)N/N=C1\CCCc2ccccc21	-	-	-	-	-	-
CC(C)c1ccc(CN(C(=O)c2cccs2)C2CCS(=O)(=O)C2)cc1 (stereo unspecified)	?	-	-	-	-	?
CCOC(=O)c1ccccc1NC(=O)CN1CCCN(Cc2cccc(Cl)c2)S1(=O)=O	.	.	-	.	.	.
SMILES	Pf growth 48h	Shiga toxin inh	Sm TGR inh	NS1 inh	CHX counter	Pf growth 96h
CCN(c1cccc(C)c1)S(=O)(=O)c1ccc(-c2cc(C)no2)s1	?	-	-	-	-	11.7µM
Cn1c(C(=O)NCCCN2CCCCCC2)cc2c(=O)n(C)c3ccccc3c21	3.29µM	-	?	-	-	?
O=S1(=O)N=C(N/N=C/c2ccccn2)c2ccccc21	?	-	-	-	-	?
COc1ccccc1N1CCN(C(=O)c2cc(-c3ccco3)on2)CC1	.	-	56µM	-	-	?
CC(C)c1ccc(-n2c(-c3ccccc3)c[n+]3c2CCc2ccccc2-3)cc1	1µM	-	-	.	-	0.83µM
NC(=O)c1c(NC(=O)CN2CCCC2)sc2c1CCCC2	-	21	-	-	26	12µM
Nc1ccccc1C(=O)OCC(=O)Nc1ccc(Br)cc1F	-	-	-	-	21	-
COc1ccc(C(=O)n2cc(C(=O)c3cc(C)ccc3O)cn2)cc1	-	-	-	-	-	-
CC(C)(C)NC(=O)CN(Cc1ccc2c(c1)OCO2)C(=O)CCC(=O)Nc1nccs1	-	-	-	-	15	?
CCOc1ccc(C2Sc3ccccc3NC3=C2C(=O)OC3)cc1 (stereo unspecified)	-	-	-	-	23	?
Cc1cc(C(=O)CSc2nnc(-c3ccc(Cl)cc3)n2C)c(C)n1CC1CCCO1 (stereo unspecified)	?	-	-	-	-	-
CC(C)CC(=O)Nc1c2c(nn1-c1ccc(F)cc1)CS(=O)C2 (stereo unspecified)	?	-	-	-	24	-
O=C(CCC1N=C2c3ccccc3N=C(SCC(=O)Nc3ccccc3F)N2C1=O)NCc1ccco1 (stereo unspecified)	.	.	-	.	.	.
